The source of these data is PubChem BioAssay (Tox21).

Records with an inconclusive call do not appear. A call without a number means that no potency is given here. The source made the active and inactive calls. The call rests on the fitted dose curve; in most records, active means well fitted activation curve with a large enough effect in the repeat runs; inconclusive means weak or mixed curves; inactive means flat fitted curve, though single readings scatter.

This test in a line: A CellTox Green Cytotoxicity Assay to monitor cytotoxicity in HEK293 cells - 24 hour (AID 1224875). Further: nearly all actives have a fitted effect of over 45% in size. The note with it: CellTox Green fluorescence; series mostly up to 76.8 µM. The source says:
National Center for Advancing Translational Sciences [NCATS]
NIH Chemical Genomics Center [NCGC]
U.S. Environmental Protection Agency [EPA]
National Institutes of Environmental Health Sciences [NIEHS]
National Toxicology Program [NTP]
Cell-based models are critical for drug discovery. Determining the natural cytotoxic effects resulting from test compounds is an essential research activity. A CellTox Green Cytotoxicity Assay to monitor cytotoxicity in real time of continues cell culture during 40 hours of the compound treatment was used to screen Tox21 10K library compounds in Hek293 cells. CellTox Green Cytotoxicity Assay is a nonlytic, homogeneous, biofluorescent method to measure cytotoxicity in cell culture after experimental manipulation. The assay system uses a proprietary asymmetric cyanine dye that is excluded from viable cells but preferentially stains the dead cell's DNA. […] Viable cells produce no appreciable increases in fluorescence. Therefore, the fluorescence signal produced by the binding interaction with dead cell DNA is proportional to cytotoxicity.
The mixture of Hek293 cell suspension and reagents were dispensed at 600cells/6 ul/well in 1536-well tissue culture treated black solid bottom plates using a Multidrop dispenser. After the assay plates were incubated at a 37 C/5% CO2 incubator for 5 hours, 23 nL of compounds dissolved in DMSO, positive and negative controls was transferred to the assay plate by a pintool work station. The plates were incubated at 37 C for 40 hours. The fluorescence intensity were measured at 0h, 8h, 16h, 24h, 32h and 40h time points using ViewLux plate reader during compound treatment.
For the molecule `CN1CCC(=C2c3ccccc3C=Cc3ccccc32)CC1`, the Potency entry is “inactive”.

As to `CC(C(=O)O)c1ccc(-c2ccccc2)c(F)c1` (stereo not given), the Potency result is “inactive”.

As to `CC(C)NCC(O)c1cc(O)cc(O)c1` (stereo not given), the Potency result was “inactive”.

With `O=C(O)c1cccc(N(Cc2cccnc2)c2ccc(OC(F)F)c(OC(F)F)c2)c1`, the Potency result was “inactive”.

Take `CCCCCCCCCC(=O)OCC`: the Potency entry is “inactive”.

With `Cc1ccc(C)o1`, the Potency result is “inactive”.

Take `Cc1cc(C)c(S(=O)(=O)O)cc1N=Nc1cc(S(=O)(=O)O)c2ccccc2c1O`: the Potency result was “inactive”.

Turning to `CCCCCCCCCCCCCCC1CO1` (stereo not given), the Potency entry is “inactive”.

On to `C[C@H](CCC(=O)O)[C@H]1CC[C@H]2[C@@H]3[C@H](O)C[C@@H]4C[C@H](O)CC[C@]4(C)[C@H]3CC[C@]12C`, for which the Potency entry was “inactive”.

Take `CCCCCCCCCCCCCCCC(=O)OC/C=C(C)/C=C/C=C(C)/C=C/C1=C(C)CCCC1(C)C`: the Potency entry was “inactive”.

In the case of `CCCCCCCCN(C)C`, the Potency result is “inactive”.

In the case of `CC[C@]12CCCN3CCc4c(n(c5ccccc45)C(=O)C1)[C@@H]32`, the Potency result was “inactive”.

As for `Nc1ccc(C(=O)Nc2ccccc2N)cc1`, the Potency result is “inactive”.

Consider `CC[C@@H]1C[C@H](N(Cc2cc(C(F)(F)F)cc(C(F)(F)F)c2)C(C)=O)c2cc(C(F)(F)F)ccc2N1C(=O)OC(C)C`, for which the Potency result was “inactive”.

`C=CC(=O)OCC(C)OCC(C)OCC(C)OC(=O)C=C` (stereo not given): the Potency result is “inactive”.

Consider `OCCC1CCCCN1` (stereo not given), for which the Potency result was “inactive”.

In the case of `CC(C)c1ccccc1C(C)C`, the Potency result is “inactive”.

Turning to `CC(C)(C)c1cc(O)c(C(C)(C)C)cc1O`, the Potency result is “inactive”.

Regarding `CC(C)NCC(O)COc1ccc(CC(N)=O)cc1` (stereo not given), the Potency result is “inactive”.

Take `Nc1nc(N)c2nc(CNc3ccc(C(=O)N[C@@H](CCC(=O)O)C(=O)O)cc3)cnc2n1`: the Potency entry is “inactive”.

Take `CC[C@H](C)[C@@H](C(=O)O)n1sc2ccccc2c1=O`: the Potency entry was “inactive”.

For the molecule `N[C@H]1C(O)O[C@H](CO)[C@H](O)[C@@H]1O` (stereo not given in full), the Potency entry is “inactive”.

Consider `CC1=CC(=O)/C(=C(/C)O)C(=O)O1`, for which the Potency result was “inactive”.

With `CCCCCCCCC(CO)CCCCCC` (stereo not given), the Potency entry is “inactive”.

Take `Cn1c(NCCN(CCO)CCCc2ccc([N+](=O)[O-])cc2)cc(=O)n(C)c1=O`: the Potency entry was “inactive”.

With `COCCO`, the Potency entry is “inactive”.

Regarding `CC(C)(C)c1cc(CO)cc(C(C)(C)C)c1O`, the Potency entry was “inactive”.

Consider `CC(CN)CCCN` (stereo not given), for which the Potency result is “inactive”.

For `CN1CCC[C@@H]1c1cccnc1`, the Potency entry is “inactive”.

Take `CN(C)C/C=C(/c1ccc(Br)cc1)c1cccnc1`: the Potency entry was “inactive”.

For the molecule `Cn1sccc1=O`, the Potency entry is “inactive”.

Turning to `CCCCCC/C=C/C=O`, the Potency result was “inactive”.

On to `CC(=O)c1ccc2c(c1)[C@H](NC(=O)c1ccc(F)cc1)[C@@H](O)C(C)(C)O2`, for which the Potency entry is “inactive”.

On to `O=C(O)Cn1c(C(=O)Nc2nc(-c3ccccc3Cl)cs2)cc2ccccc21`, for which the Potency result is “inactive”.

Turning to `COC(Cc1ccccc1)OC`, the Potency result is “inactive”.

In the case of `O=C(CC(=O)c1ccccc1)c1ccccc1`, the Potency result is “inactive”.

For `O=C(C(=O)c1ccc(Br)cc1)c1ccc(Br)cc1`, the activity change is -0.496% [at 15.8 µM, active compounds read high] (inactive).

`O=C(CCN1CCN2CCCC2C1)N1c2ccccc2Sc2ccc(Cl)cc21` (stereo not given): the activity change is 0.914% [at 15.8 µM, active compounds read high] (inactive).

Consider `CC1(C)[C@H]2CC[C@]1(C)[C@H](O)C2`, for which the Potency entry is “inactive”.

For `Cc1ccccn1`, the Potency result is “inactive”.
